Assay results published in the antibiotic and cytotoxicity screens of Wong et al. (2023).
The campaign covered roughly 39,000 compounds. About 3,300 (8.5%) were called active. The entries come from a sample that favours actives as a whole.

The compounds below were run on HepG2 (assay: cytotoxicity call (relative viability < 0.9)). Settings: 10 µM.
`COC(=O)C[C@H]1CC[C@@H]2[C@H](COC[C@@H](O)CN2S(=O)(=O)c2ccccc2C)O1` was tested, and the cytotoxicity call was “inactive”. In the case of `Cc1noc(C)c1NC(=O)Nc1ccc2c(c1)C(=O)N([C@H](C)CO)C[C@@H](C)[C@H](CN(C)Cc1ccc(Oc3ccccc3)cc1)O2`, the cytotoxicity call is reported as “inactive”. In the case of `C[C@H]1CN([C@@H](C)CO)C(=O)c2cc(NC(=O)Cc3cn(C)c4ccccc34)ccc2O[C@@H]1CN(C)Cc1ccc(C(=O)Nc2ccccc2N)cc1`, the cytotoxicity call is reported as “inactive”. In the case of `C[C@H]1CCCCO[C@H](CN(C)C(=O)Nc2ccc(C(F)(F)F)cc2)[C@@H](C)CN([C@@H](C)CO)C(=O)c2cc(NC(=O)CCC(F)(F)F)ccc2O1`, the cytotoxicity call is reported as “active”. With `Cn1cnc(CCNC(=O)C[C@@H]2CC[C@@H]3[C@H](COC[C@@H](O)CN3C(=O)Nc3ccc(Cl)cc3)O2)c1` the cytotoxicity call was “inactive”. `C[C@H](CO)N1C[C@H](C)[C@@H](CN(C)C(=O)NC2CCCCC2)OCCCC[C@H](C)Oc2ccc(NS(=O)(=O)c3ccccc3)cc2C1=O` was tested, and the cytotoxicity call was “inactive”. `CC(=O)OC1CCC2(C)C(CCC3C4CC=C(C(C)=O)C4(C)CCC32)C1` (stereo not drawn) [3-beta-ACETOXYALLOPREG-16-EN-20-ONE ] was tested, and the cytotoxicity call was “inactive”. With `COc1cc(C)ccc1S(=O)(=O)N1[C@@H]2CC[C@@H](C2)[C@H]1c1nc2cccc(OCc3ccc(F)cc3)c2[nH]1` the cytotoxicity call was “inactive”. With `COc1ccc(S(=O)(=O)Nc2ccc3c(c2)C(=O)N([C@@H](C)CO)C[C@@H](C)[C@@H](CN(C)Cc2ccccc2)OCCCC[C@@H](C)O3)cc1` the cytotoxicity call was “inactive”. `COc1ccc(NC(=O)Nc2ccc3c(c2)C(=O)N([C@H](C)CO)C[C@@H](C)[C@H](CN(C)Cc2ccc4c(c2)OCO4)OCCCC[C@@H](C)O3)cc1` was tested, and the cytotoxicity call was “inactive”. For `C[C@H]1CN([C@@H](C)CO)C(=O)Cc2cc(NC(=O)Nc3cccc4ccccc34)ccc2O[C@H]1CN(C)Cc1ccc2c(c1)OCO2`, the cytotoxicity call was “inactive”. With `O/N=C/c1ccccc1C(F)(F)F` the cytotoxicity call was “active”. `C[C@H](CO)N1C[C@H](C)[C@H](CN(C)C(=O)Cc2ccccc2)OCCCC[C@H](C)Oc2ccc(NS(=O)(=O)c3cccs3)cc2C1=O` was tested, and the cytotoxicity call was “inactive”. In the case of `COc1ccc(NC(=O)N(C)C[C@@H]2OCCCC[C@@H](C)Oc3ccc(NC(=O)c4ccccc4)cc3C(=O)N([C@H](C)CO)C[C@H]2C)cc1`, the cytotoxicity call is reported as “active”. In the case of `C[C@H]1CN([C@@H](C)CO)C(=O)c2cccc(NC(=O)Nc3ccc(C(F)(F)F)cc3)c2O[C@@H]1CN(C)C(=O)Nc1cccc2ccccc12`, the cytotoxicity call is reported as “active”. `C[C@@H]1CN([C@H](C)CO)C(=O)c2cccc(NS(=O)(=O)c3cccs3)c2O[C@@H]1CN(C)Cc1ccncc1` was tested, and the cytotoxicity call was “inactive”. In the case of `Cc1noc(C)c1NC(=O)Nc1cccc2c1O[C@H](CN(C)Cc1ccc(C(F)(F)F)cc1)[C@@H](C)CN([C@H](C)CO)C2=O`, the cytotoxicity call is reported as “inactive”. In the case of `Cc1ccc(S(=O)(=O)N2C[C@H](O)COC[C@@H]3O[C@H](CC(=O)N4CCc5ccccc5C4)CC[C@H]32)cc1`, the cytotoxicity call is reported as “inactive”. For `CS(=O)(=O)N1CCCn2c(nnc2Cn2cccn2)C1`, the cytotoxicity call was “inactive”. With `Cc1ccc(S(=O)(=O)Nc2ccc3c(c2)C(=O)N([C@@H](C)CO)C[C@H](C)[C@@H](CN(C)Cc2ccc4c(c2)OCO4)OCCCC[C@H](C)O3)cc1` the cytotoxicity call was “inactive”. With `Cc1ccc(S(=O)(=O)N2C[C@@H](O)COC[C@@H]3O[C@@H](CC(=O)NCc4ccc(Cl)c(Cl)c4)CC[C@H]32)cc1` the cytotoxicity call was “active”. `Cc1noc(C)c1NC(=O)N(C)C[C@H]1Oc2ccc(NC(=O)c3ccncc3)cc2C(=O)N([C@@H](C)CO)C[C@@H]1C` was tested, and the cytotoxicity call was “inactive”. With `COc1cc([C@H]2OC[C@](O)(Cc3ccc(O[C@@H]4O[C@H](CO)[C@@H](O)[C@H](O)[C@H]4O)c(OC)c3)[C@@H]2CO)ccc1O` the cytotoxicity call was “inactive”. `C[C@H]1CN([C@@H](C)CO)C(=O)c2cc(C3=CCCC3)cnc2O[C@@H]1CN(C)C(=O)Nc1ccc(C(F)(F)F)cc1` was tested, and the cytotoxicity call was “inactive”. `C[C@@H]1CCCCO[C@H](CN(C)C(=O)Nc2ccccc2)[C@H](C)CN([C@@H](C)CO)C(=O)c2cc(NS(=O)(=O)c3cccs3)ccc2O1` was tested, and the cytotoxicity call was “inactive”. `C[C@@H]1CN([C@@H](C)CO)C(=O)c2cc(NS(=O)(=O)c3ccc(F)cc3)ccc2O[C@@H]1CN(C)C(=O)Nc1cccc2ccccc12` was tested, and the cytotoxicity call was “inactive”. In the case of `CO[C@H]1CN(C)C(=O)c2ccc(NS(C)(=O)=O)cc2OC[C@@H](C)N(C(=O)C2CCOCC2)C[C@@H]1C`, the cytotoxicity call is reported as “inactive”. In the case of `COc1ccc(S(=O)(=O)N(C)C[C@@H]2Oc3ccc(NC(=O)CCCN(C)C)cc3CC(=O)N([C@H](C)CO)C[C@@H]2C)cc1`, the cytotoxicity call is reported as “inactive”. With `C[C@H]1CN([C@@H](C)CO)C(=O)c2cc(NS(=O)(=O)c3ccc(Cl)cc3)ccc2O[C@H]1CN(C)Cc1ccc(-c2ccccc2)cc1` the cytotoxicity call was “inactive”. `Cc1cccc(-c2nc3ccccc3n2CCC(C)C)c1` was tested, and the cytotoxicity call was “inactive”. `C[C@@H]1CN([C@@H](C)CO)C(=O)c2cc(C#CC3(O)CCCC3)cnc2O[C@@H]1CN(C)C(=O)Nc1ccc2c(c1)OCO2` was tested, and the cytotoxicity call was “inactive”. `N[C@H](C(=O)O)[C@H](O)c1ccc(O)c(O)c1` was tested, and the cytotoxicity call was “inactive”. In the case of `C[C@H]1CN([C@@H](C)CO)C(=O)Cc2cc(NC(=O)c3ccncc3)ccc2O[C@@H]1CN(C)S(=O)(=O)c1ccccc1`, the cytotoxicity call is reported as “inactive”. In the case of `C[C@@H]1CN([C@@H](C)CO)C(=O)Cc2cc(NC(=O)c3ccncc3)ccc2O[C@@H]1CN(C)S(=O)(=O)c1ccccc1`, the cytotoxicity call is reported as “active”. `C[C@@H]1CN([C@@H](C)CO)C(=O)c2cc(C#CC3CC3)cnc2O[C@@H]1CN(C)S(=O)(=O)c1cccc(F)c1` was tested, and the cytotoxicity call was “inactive”. For `C=CCOC(=O)[C@H]1[C@@H]2C(=O)O[C@@H](c3ccccc3)[C@@H](c3ccccc3)N2[C@@H](c2ccc(OCCOC(=O)[C@@H]3C[C@@H]4C(=O)NCC(=O)N4[C@@H]3c3cccc(OCCO)c3)cc2)[C@]12C(=O)Nc1ccccc12`, the cytotoxicity call was “inactive”. With `C[C@H](CO)N1C[C@H](C)[C@H](CN(C)Cc2ccc(F)cc2)Oc2ncc(C#Cc3cccnc3)cc2C1=O` the cytotoxicity call was “active”. With `COc1ccc(NC(=O)N(C)C[C@@H]2OCCCC[C@@H](C)Oc3ccc(NS(=O)(=O)c4ccc(F)cc4)cc3C(=O)N([C@H](C)CO)C[C@H]2C)cc1` the cytotoxicity call was “inactive”. `C[C@@H]1CN([C@@H](C)CO)C(=O)c2cccc(NS(=O)(=O)c3ccccc3)c2O[C@@H]1CN(C)S(=O)(=O)c1ccccc1` was tested, and the cytotoxicity call was “inactive”. `Cc1ccc(S(=O)(=O)N(C)C[C@H]2Oc3ccc(NC(=O)CCN4CCOCC4)cc3C(=O)N([C@@H](C)CO)C[C@@H]2C)cc1` was tested, and the cytotoxicity call was “active”. With `O=C(O)c1n[nH]c2c1C[C@H]1C[C@@H]21` the cytotoxicity call was “inactive”. For `Nc1ccn(C[C@@H](CO)OCP(=O)(O)O)c(=O)n1`, the cytotoxicity call was “inactive”. For `COCC#Cc1cnc2c(c1)C(=O)N([C@H](C)CO)C[C@@H](C)[C@@H](CN(C)C(=O)CCN1CCCCC1)O2`, the cytotoxicity call was “inactive”. With `CCCN(C)C[C@H]1OCCCC[C@H](C)Oc2ccc(NC(=O)Nc3ccc(C(F)(F)F)cc3)cc2C(=O)N([C@@H](C)CO)C[C@H]1C` the cytotoxicity call was “active”. In the case of `C[C@H]1CN([C@@H](C)CO)C(=O)c2cc(NS(C)(=O)=O)ccc2O[C@@H]1CN(C)C(=O)Nc1ccc(F)cc1`, the cytotoxicity call is reported as “active”. For `C[C@@H]1CN([C@H](C)CO)C(=O)c2cc(NC(=O)Cn3cnnn3)ccc2O[C@@H]1CN(C)S(=O)(=O)c1cccs1`, the cytotoxicity call was “inactive”. In the case of `C[C@@H]1CN([C@H](C)CO)C(=O)c2cccc(NS(=O)(=O)c3ccc(F)cc3)c2O[C@H]1CN(C)S(=O)(=O)c1ccccc1`, the cytotoxicity call is reported as “inactive”. In the case of `C[C@@H]1CN([C@H](C)CO)C(=O)Cc2cc(NC(=O)C3CCCCC3)ccc2O[C@H]1CN(C)Cc1ccc(C(F)(F)F)cc1`, the cytotoxicity call is reported as “inactive”. In the case of `C[C@@H]1CCCCO[C@@H](CN(C)S(=O)(=O)c2ccc(Cl)cc2)[C@@H](C)CN([C@H](C)CO)C(=O)c2cc(NC(=O)Nc3ccccc3)ccc2O1`, the cytotoxicity call is reported as “inactive”. In the case of `C[C@@H]1CN([C@@H](C)CO)C(=O)c2cc(NC(=O)Nc3ccccc3)ccc2O[C@@H]1CN(C)Cc1ccc(Oc2ccccc2)cc1`, the cytotoxicity call is reported as “active”.
